Rows were chosen to be rich in hits. Some 1.9% of all compounds tested hit in one or more screens of this group.
Measles CPE – compounds protecting cells from measles virus cytopathic effect, primary screen, measles RdRp inhibitor project, single point, MLSMR library, absorbance | Measles virus-infected cells, CPE protection | protection (pct of control), % at 4 µM | 140,000 tested, 1.5% active | AID 841, 2007; in the data active = protection mostly above about 24%, no sharp cut-off; inactive = mostly below about 26%
sEH act – soluble epoxide hydrolase activators, primary screen, biochemical, human sEH | Bifunctional epoxide hydrolase 2 (Homo sapiens), P34913 | purified human sEH enzymatic activity, activator screen | activation, % at 2 µM | 91,000 tested, 0.04% active | AID 717, 2007; in the data active = activation above about 37%
Target sequence (P34913 whole entry, looked up): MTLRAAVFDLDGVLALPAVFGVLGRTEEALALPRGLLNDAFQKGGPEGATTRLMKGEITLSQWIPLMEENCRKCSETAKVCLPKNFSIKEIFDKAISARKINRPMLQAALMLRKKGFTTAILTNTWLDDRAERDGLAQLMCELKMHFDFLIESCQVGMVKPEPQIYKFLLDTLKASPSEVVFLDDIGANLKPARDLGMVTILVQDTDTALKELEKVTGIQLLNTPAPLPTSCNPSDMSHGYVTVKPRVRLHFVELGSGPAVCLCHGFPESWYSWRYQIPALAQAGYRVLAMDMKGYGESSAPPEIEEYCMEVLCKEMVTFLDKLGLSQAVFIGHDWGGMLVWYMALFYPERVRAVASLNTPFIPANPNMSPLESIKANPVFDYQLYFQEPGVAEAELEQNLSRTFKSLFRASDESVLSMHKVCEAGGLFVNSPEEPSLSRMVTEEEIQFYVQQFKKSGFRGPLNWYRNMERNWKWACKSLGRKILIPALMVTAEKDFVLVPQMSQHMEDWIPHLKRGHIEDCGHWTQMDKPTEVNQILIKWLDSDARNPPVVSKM
sEH inhibitor – soluble epoxide hydrolase inhibitors, primary screen, biochemical, human sEH. Bifunctional epoxide hydrolase 2 (Homo sapiens), P34913. recombinant human sEH enzymatic activity assay. inhibition, % at 2 µM. 91,000 tested, 0.34% active; in the data active = inhibition above about 80%
SDO1 yeast rescue – growth rescue of sdo1-depleted yeast, primary screen, S. cerevisiae, bone marrow failure model | S. cerevisiae sdo1-depleted JHY4D growth rescue, OD600 30 h; hits give high values; pdr5 snq2 efflux-pump mutant strain | z-score at 10 µM | 140,000 tested, 0.21% active | AID 817, 2007;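 active = z-score above 3 at both the 24 hr and the 30 hr optical density reads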;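 note: z-score against mean and SD of all compound wells on the same plate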
Active calls of the source: *; · = not tested or not shown.

SMILES	Measles CPE	sEH act	sEH inhibitor	SDO1 yeast rescue
O=C(NCCc1ccccc1)c1nc2c(nnn2Cc2ccccc2Cl)c(=O)[nH]1	4	-4	7	-1.3
Cc1ccccc1N(CC(N)=O)S(C)(=O)=O	5	-1	1	2.6
CCC(NC(=O)c1ccc([N+](=O)[O-])cc1[N+](=O)[O-])c1ccccc1 (configuration not stated)	5	9	-6	-0.45
CSc1nc(N)nc(SCCS(=O)(=O)c2ccc(Cl)cc2)c1C#N	78*	-8	10	-1.9
Cc1ccc(N2C(=O)NC3(CCCCC3)C2=O)cc1	7	·	·	1.3
CCOC(=O)N1CCN(C(=O)c2cnn3c(C)c(Cc4ccc(C)cc4)c(C)nc23)CC1	20	1	-2	-0.02
COC(=O)CNC(=O)c1nn(-c2cccc(OC)c2)c(=O)c2ccccc12	44*	·	·	0.82
Cn1c(=O)c2c(ncn2CC(=O)OCC(=O)NCc2ccc(Cl)cc2)n(C)c1=O	26	·	·	-0.66
CCS(=O)(=O)c1ccc(C(=O)Nc2ccccc2)c(Cl)c1Cl	89*	·	·	-0.54
C/C(=C\c1ccccc1)C(=O)NC1CCSC1=O (configuration not stated)	3	5	-4	0.82
CS(=O)(=O)Nc1ccc2c(c1)C(=O)OC2	53*	3	-5	0.56
CNS(=O)(=O)c1ccc(C)cc1	9	-4	1	0.16
CCOc1ccc(C2OC34CCCCC3C(C#N)(C#N)C2(C#N)C(=N)O4)cc1OC (configuration not stated)	18	-8	5	5.7*
CCCC1=NN(c2ccc([N+](=O)[O-])cc2)C(=O)/C1=C\N(C)C	32*	·	·	0.38
C/C(Cl)=C\Cn1c(Nc2ccccc2)nc2c1c(=O)n(C)c(=O)n2C	25*	6	-8	-0.49
N#Cc1ccccc1NC(=O)CSc1nnc(-c2ccccc2O)n1-c1ccccc1	17*	4	-2	-1.1
CC(C)n1c(SCC(=O)N2CCCC2)nc2c1c(=O)n(C)c(=O)n2C	33*	·	·	0.38
Cc1cc(C)cc(N(CCC#N)C(=O)CSc2nc3nc(C)cc(C)n3n2)c1	12	-9	12	2
CCN1C(=O)C(CC(=O)NC2CCCCC2)N(CC)C1=O (configuration not stated)	50*	-12	11	-0.04
Cn1nnnc1SCC(=O)N1c2ccccc2Sc2ccccc21	5	-12	11	0.14
O=C(CSc1nnc(-c2ccc(Cl)s2)o1)N1CCCc2ccccc21	12	-3	6	-1.7
COc1ccc(/C=N/N2CCN(C)CC2)cc1O	28*	0	0	1.8
Cc1nn(-c2ccccc2)c(N)c1Sc1cccc([N+](=O)[O-])c1	8	·	·	-0.27
Cc1cc(Br)ccc1OCC(=O)NNC(=O)c1cnccn1	37*	·	·	0.77
O=C(NCc1ccccc1Cl)c1ccc(Cn2cc(C(F)(F)F)ccc2=O)cc1	6	-88	88*	0.69
SMILES	Measles CPE	sEH act	sEH inhibitor	SDO1 yeast rescue
COc1ccc(C(=O)Nc2sc(C)c(-c3ccccc3)c2C#N)cc1OC	13	4	-1	-0.48
CCCc1nnc(NC(=O)CCC(=O)N2CCN(CCn3c(C)ccc3C)CC2)s1	31*	0	3	0.2
O=C(COc1cccc2ccccc12)NNC(=O)c1cnccn1	13	·	·	0.28
O=C(NNC(=O)c1cccs1)c1ccc(S(=O)(=O)N2CCCCC2)cc1	26*	·	·	0.51
Cc1cc(C)cc(NC(=O)Cn2c(-c3ccccc3Cl)nc3ccccc32)c1	35*	·	·	-1.3
Cc1cnc(C(=O)OCC(=O)Nc2cccc(S(=O)(=O)N3CCCCC3)c2)cn1	4	·	·	0.57
O=C(Nc1cccc2nsnc12)c1cccnc1Cl	3	·	·	-0.36
COc1cc(C(=O)NCC(c2ccco2)N(C)C)cc(OC)c1OC (configuration not stated)	7	·	·	0.96
C/C(=N\O)C(=O)NCCCNCCCN(C)C	49*	9	-11	1.3
C=CCOc1ccc(NC(=O)C2CC(=O)N(C(C)C)C2)cc1 (configuration not stated)	22	9	-11	1.7
CCOC(=O)c1cc(-c2ccccc2)sc1NC(=O)C(C)(C)C	6	2	-2	-1.5
O=C(c1ccco1)N1CCN(C(=O)C(Cc2ccccc2)NS(=O)(=O)c2cccs2)CC1 (configuration not stated)	24	-15	14	0.53
CCCSc1nc2c(c(=O)n1CC)SC(C)C2 (configuration not stated)	93*	-3	6	0.37
O=C(O)c1cc(-c2ccc(Cl)cc2)n[nH]1	35*	·	·	1
Cc1cnc(NC(=O)c2sc3ccccc3c2Cl)s1	7	·	·	-0.23
Clc1ccc(Cn2c(-c3cccnc3Cl)nc3ccccc32)cc1	33*	7	-4	-1.7
NNC(=O)c1cnn(Cc2ccccc2)c1N	7	-86	87*	1.1
Cn1c(=O)n(C)c2cc(/C=C3/SC(=O)N(CC(=O)N4CCOCC4)C3=O)ccc21	8	·	·	0.51
CCCn1nnnc1-c1cccc(Cl)c1	61*	14	-13	0.74
Cc1cc(O)c(C(=O)c2ccccc2C(=O)O)cc1C	5	-5	6	-0.15
CCCCc1nc(N2CCOCC2)c(C#N)c2c1CCCC2	56*	-7	7	-0.62
CC(=O)c1cccc(N/C=C\c2nnnn2-c2ccc(F)cc2)c1	4	·	·	0.13
O/N=C/c1ccc(OCc2ccccc2)c(Br)c1	42*	·	·	-2.1
Cc1sc(N/N=C/c2cccnc2)nc1-c1ccccc1	83*	1	0	-1.7
COc1ccc(OC)c(N(CC(=O)Nc2cccnc2)S(C)(=O)=O)c1	7	9	-8	0.34
SMILES	Measles CPE	sEH act	sEH inhibitor	SDO1 yeast rescue
COc1ccccc1CCNC(=O)C(=O)NCC1OCCN1S(=O)(=O)c1ccc(Br)cc1 (configuration not stated)	7	·	·	-0.83
COC(=O)C(C(=O)Nc1cc(C)on1)C1CCCCCC1 (configuration not stated)	14	-6	10	0.4
COc1ccc(N2CCN(C(=O)CSc3nnc4c(C)cc5cc(C)ccc5n34)CC2)cc1	29	1	-1	-0.48
N#Cc1ccc(NC(=O)COC(=O)CNC(=O)C2CCCCC2)cc1	5	-8	10	0.26
O=C(CCSc1nnc(-c2ccncc2)o1)Nc1ccccc1Cl	30*	-4	2	1.1
Cn1cc(Br)c(C(=O)Nc2sc3c(c2C(N)=O)CCC3)n1	9	2	1	0.29
COCCN(C(=O)Cc1cccs1)c1nnc(-c2cccnc2)s1	20*	-20	20	0.44
Cc1c(Cl)c([N+](=O)[O-])nn1Cc1ccc(C(=O)N/N=C\c2cccc(Br)c2)o1	2	-96	96*	0.99
O=C(NCc1ccc(Cl)cc1)c1ccc(Cn2cc(C(F)(F)F)ccc2=O)cc1	10	-20	23	-0.41
Cc1c(NC(=O)C2CCN(S(=O)(=O)c3ccc(Cl)cc3)CC2)c(=O)n(-c2ccccc2)n1C	62*	4	-4	-0.12

Compound activity from PubChem BioAssay.
